PLK1 PBD block = inhibitors of human PLK1 polo-box domain binding; P53350; Plk1 PBD binding of FITC phosphopeptide, fluorescence polarization; Potency, µM, for inactives: max response, negative = inhibition, usual class: inhibitors; 360,000 compounds, 2.8% hits; AID 720504; note: potency is the fitted concentration of half-maximal effect; series mostly up to about 57 µM; % is set by controls: 0 for no effect and ±100 for the full control effect; nearly all actives have a fitted effect of over 65% in size
Target sequence (P53350 whole entry, looked up, the tested form may be a part): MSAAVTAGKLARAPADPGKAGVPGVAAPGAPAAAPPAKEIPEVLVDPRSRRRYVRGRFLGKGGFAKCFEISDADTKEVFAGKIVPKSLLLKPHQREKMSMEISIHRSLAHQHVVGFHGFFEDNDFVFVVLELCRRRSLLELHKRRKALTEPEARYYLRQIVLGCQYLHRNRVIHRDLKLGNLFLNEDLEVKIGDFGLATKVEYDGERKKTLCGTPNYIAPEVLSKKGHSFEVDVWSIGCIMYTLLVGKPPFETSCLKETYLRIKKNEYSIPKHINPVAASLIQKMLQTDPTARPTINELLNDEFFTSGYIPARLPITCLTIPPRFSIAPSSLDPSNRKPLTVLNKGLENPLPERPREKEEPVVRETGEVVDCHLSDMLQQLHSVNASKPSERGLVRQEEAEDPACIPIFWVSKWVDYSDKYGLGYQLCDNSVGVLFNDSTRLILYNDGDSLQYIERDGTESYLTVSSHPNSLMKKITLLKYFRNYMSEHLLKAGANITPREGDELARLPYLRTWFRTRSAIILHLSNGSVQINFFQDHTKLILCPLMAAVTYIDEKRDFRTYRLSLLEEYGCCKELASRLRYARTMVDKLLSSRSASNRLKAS
HP1b binding inh = HP1-beta chromodomain-methylated histone interaction inhibition; Potency, µM (highest dose often 114 µM), inactives show at the highest dose activity change, negative = inhibition, most hits filed as inhibitors; 390,000 compounds, 0.56% hits; AlphaScreen HP1-beta / biotin-H3K9me3 peptide binding; AID 540317; P83916; note: potency is the fitted concentration of half-maximal effect; nearly all actives have a fitted effect of over 70% in size
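Compound inhibition of the preformed complex between 50 nM HP1-beta and 50 nM biotinylated H3K9me3 peptide was read by AlphaScreen. Buffer was PBS pH 7.4 with 0.01% Tween-20. Incubations ran 30 min at room temperature, with 10 ug/mL donor/acceptor beads.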
JMJD2A Tudor = inhibitors of human JMJD2A Tudor domain | O75164 | AlphaScreen JMJD2A-Tudor / H3K4me3 peptide binding | Potency, µM (series often up to 114 µM), for inactives: at the highest dose activity change, negative = inhibition, most hits filed as inhibitors | 390,000 compounds, 4.4% hits | AID 504339; note: potency is the fitted concentration of half-maximal effect; % is set by controls: 0 for no effect and ±100 for the full control effect; nearly all actives have a fitted effect of over 50% in size
BAZ2B inh = blocks human BAZ2B | Q9UIF8 | AlphaScreen BAZ2B-H3K14Ac peptide displacement | Potency, µM (highest dose often 114 µM), for inactives: at the top dose activity change, negative = inhibition, most hits filed as inhibitors | 360,000 compounds, 4.4% hits; note: potency is the fitted concentration of half-maximal effect; % is set by controls: 0 for no effect and ±100 for the full control effect; nearly all actives have a fitted effect of over 60% in size
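Inhibition is scored as reduced AlphaScreen emission. The BAZ2B/b-H3(5-23)K14Ac complex (50 nM each) in PBS pH 7.4, 0.01% Tween-20 meets compound (up to 110 uM) for 30 min at RT before bead addition.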
PI5P4K alpha inh = PI5P4K alpha (human) kinase inhibition | P48426 | PI5P4Kalpha enzyme, ADP-Glo luminescence, 60 min; hits give low values | max response, % | 330,000 compounds, 1.2% hits | AID 652105; active = max response of -50% or lower; inconclusive = between -30% and -50%; inactive = -30% or higher; note: value at the top dose of about 77 µM; % is set by controls: 0 for no effect and ±100 for the full control effect
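Quantitative HTS of the MLSMR library against PI5P4Kalpha with substrate. ATP added last at 5 microM final; room temperature, 60 minutes. Remaining ATP depleted, ADP converted and read as luminescence.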
G9a block = inhibitors of human histone lysine methyltransferase G9a; Q96KQ7; G9a H3K9 monomethylation, AlphaScreen, 2 h; Potency, µM (titrated, usually from 102 µM), for inactives: top-dose activity, negative = inhibition, hits mostly inhibitors; 350,000 compounds, 8.8% hits; AID 504332; note: potency is the fitted concentration of half-maximal effect; % is set by controls: 0 for no effect and ±100 for the full control effect; nearly all actives have a fitted effect of over 75% in size
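Quantitative HTS format: methyltransferase activity on a biotin-tagged H3K9 peptide is measured by AlphaScreen, using a rabbit anti-monomethyl-H3K9 antibody with streptavidin donor and anti-IgG acceptor beads. Final levels are 20 nM enzyme, 500 nM peptide, 20 uM SAM; 2 h RT.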
* = called active by the depositor; i = inactive; ? = inconclusive; nt = not tested or not shown; [ ] = remark or other dose. A selection: hits, their analogues and other compounds. The true share with any hit is near 12%. Unless noted, calls come from the whole dose curve; as a rule, active = well fitted curve in the direction sought with a large enough effect; inconclusive = small, poorly fitted or top-dose-only effect, or another doubt; inactive = no such curve, though single readings can be large; an effect the other way counts as inactive or inconclusive.

SMILES | PLK1 PBD block | HP1b binding inh | JMJD2A Tudor | BAZ2B inh | PI5P4K alpha inh | G9a block
O=S(=O)(Cc1ccc(Cl)cc1)N1CCN(Cc2ccccc2)CC1 | -1% | 42% | -10% | -7% | nt | ?
COc1cccc(NC(=O)Cn2c(=O)n(CCc3cccc(C)c3)c(=O)c3ccccc32)c1 | nt | 7% | -11% | -5% | nt | 4%[59 µM]
C=CC(=O)Nc1sc2c(c1C(N)=O)CCCC2 | -10% | 21% | -12% | 2% | -4 | -14%[2.33 µM]
CCN1C(=O)CCCc2ccccc21 | 1% | 35% | -1% | -14% | -1 | -43%
O=c1c2[nH]c3cc(Br)sc3c2cnn1Cc1ccccc1F | nt | nt | 40µM* | nt | nt | nt
NC(=O)c1ncn([C@@H]2O[C@H](CNCc3ccc(OCC(=O)Nc4nccs4)cc3)[C@@H](O)[C@H]2O)n1 | -17% | 1% | ? | nt | -64* | nt
CCC(=O)c1ccc(OCCSc2ncccn2)cc1 | 27µM* | 13% | -8%[11.4 µM] | 80% | 7 | 63%[59 µM]
Cc1ccc(CN2CCN(C3CCN(C(=O)Nc4ccccc4C(F)(F)F)CC3)C(=O)C2=O)cc1 | nt | 22% | -7% | -2% | nt | -2%[59 µM]
O=C(c1cnccn1)N1CCc2ccccc21 | -10% | -1% | 79µM* | ? | -19 | 13%[59 µM]
O=C(Oc1ccc(C(=S)N2CCCCC2)cc1)c1ccccc1 | ? | ? | -21% | -16% | 6 | 35µM*
Cc1ccc(C)c(-n2c3nc(=O)[nH]c(=O)c-3cc3c(C)nn(-c4ccccc4)c32)c1 | nt | 41% | 4% | nt | nt | 4%[59 µM]
CC[C@@H](C)[C@@H](CO[C@@H](Cc1ccccc1)C(=O)N[C@@H](CCS(C)(=O)=O)C(=O)OC(C)C)NC[C@@H](N)CS | nt | nt | nt | nt | nt | 22µM*
Oc1ccccc1C(Nc1nccs1)c1ccc2cccnc2c1O (stereo not drawn) | ? | 0% | 35µM* | 28µM* | ? | nt
Cc1nc2ccc(S(=O)(=O)N3CCN(S(=O)(=O)c4c(F)cccc4F)CC3)cc2s1 | nt | nt | -21% | nt | nt | nt
CCCN1C(=O)C(O)(c2c(C)[nH]c3ccccc23)c2ccccc21 (stereo not drawn) | -5% | 34% | -5% | ? | 4 | -15%[59 µM]
C=C(C)CC(Nc1ccc(OC)cc1)c1ccco1 (stereo not drawn) | -2% | 38% | 3% | 50µM* | 1 | ?
c1ccc(Oc2nc(NC3CCCCC3)c3[nH]cnc3n2)cc1 | nt | nt | nt | nt | nt | -23%[59 µM]
CCOc1ccc(C(=O)CCNC(Cc2cnc[nH]2)C(=O)O)cc1 (stereo not drawn) | -12% | 19% | ? | 18µM* | nt | ?
O=C(Oc1ccccc1C(=S)N1CCOCC1)c1cccc([N+](=O)[O-])c1 | ? | 4% | ? | -15% | -8 | 79µM*
CC1=NOC(=O)/C1=C\c1ccc2c(c1)OCO2 | 2.4µM* | 25% | -2% | ? | -5 | ?
Clc1ccc(N2CCN(Cc3ccc(Br)o3)CC2)cc1 | -17% | ? | 20µM* | 50µM* | 8 | 13µM*
CCOC(=O)Nc1ccc2c(c1)Sc1ccccc1N2C(=O)CCN1CCOCC1 | 0% | 13% | -12% | -25% | 6 | ?
CC1(C)OC(=O)C2=C(C[C@@H](CCc3ccccc3)O[C@H]2C2CCCC2)O1 | -3% | nt | nt | nt | -3 | nt
CCOC(=O)c1c(NC(=O)c2ccoc2C)sc(C)c1C | -18% | 95% | 18% | -5% | 8 | 4%[2.33 µM]
Cc1ccc(-n2ncc3c(N4CCCCC4)ncnc32)cc1Cl | nt | 75% | 6% | 12% | nt | 10%[59 µM]
SMILES | PLK1 PBD block | HP1b binding inh | JMJD2A Tudor | BAZ2B inh | PI5P4K alpha inh | G9a block
Cc1ccccc1C(=O)NCC(=O)NNC(=S)NC(=O)c1ccccc1 | ? | 22% | -6%[57.1 µM] | -4% | -14 | 1.1µM*
O=C(NCc1cccs1)c1ccc2c(c1)sc1nc(-c3ccc(F)cc3)cn12 | nt | 42% | -19% | -17% | nt | 10µM*
C/C(=N\Nc1ccc([N+](=O)[O-])cc1)c1cc2ccccc2o1 | 22% | -36% | 11% | -23% | 4 | 18%[12.7 µM]
O=C(c1ccco1)N1CCC2(CCCN(c3cccc(-c4ccccc4)c3)C2)CC1 | nt | nt | nt | nt | nt | 7%[12.7 µM]
Nc1c(N)c2ccccc2oc1=O | 3% | 17% | -25% | ? | nt | ?
COc1ccc(/C=N/NC(=O)c2ccncc2)cc1[N+](=O)[O-] | -13% | 40% | 2% | -16% | 0 | -3%
OC(c1cccc(Cl)c1)c1ncc(-c2cccc3ccccc23)[nH]1 (stereo not drawn) | -7% | nt | nt | nt | -4 | nt
CN1C(=O)CC2(C)C1=CCc1scnc12 (stereo not drawn) | -12% | nt | nt | nt | 3 | nt
O=C(O)Cn1cc(/C=C2/SC(=O)N(CC(=O)N3CCCCCC3)C2=O)c2ccccc21 | 27µM* | -25% | -25% | -33% | -22 | ?
Cc1cccc(CN2CCC(C(N)=O)CC2)c1 | 1% | 25% | -15% | 9% | nt | 28%
Clc1ccc(CNc2ncnc3nc[nH]c23)cc1 | nt | 21% | -4% | nt | nt | nt
COc1ccccc1CCNC(=O)Cn1c(=O)oc2ccccc21 | -12% | 13% | -16% | 79µM* | -4 | 40µM*
CC(=Nc1ccccc1)C1=C(O)CSC1=O | -5% | -5% | -18% | ? | nt | 50µM*
CC1CCN(C(c2ccccc2)c2sc3nc(-c4ccco4)nn3c2O)CC1 (stereo not drawn) | nt | 10% | -11% | -21% | nt | -21%[59 µM]
CCCOc1ccc(/C(O)=C2\C(=O)C(=O)N(c3ccccn3)C2c2ccccc2F)cc1C (stereo not drawn) | -8% | -23% | ? | -11% | -10 | 79µM*
CCN(CC)c1ccc(NC(=O)CCc2c(C)nc3ncnn3c2C)c(C)c1 | nt | 15% | -17% | -17% | nt | 18µM*
O=C(OCc1ccc(Br)cc1)c1cnc(Cl)c(Cl)c1 | 0% | 464% | 71µM* | 404% | 8 | i
CCN(CC)c1ccc(/C=C2/SC(=O)N(C(C)C)C2=O)o1 | 55% | 5% | ? | ? | -2 | 7.1µM*
COc1cc(OC)c(OC)cc1/C=C1/Cc2ccccc2C1=O | -8% | 82% | -22% | 4% | 1 | -9%[2.33 µM]
CN(Cc1nc2ccccc2n1C)S(=O)(=O)c1ccc(Cl)cc1 | 13µM* | -7% | -21%[11.4 µM] | 6% | -27 | 2%[12.7 µM]
O=C(Nc1ccccc1-c1nc2ccccc2s1)c1cc(Cl)cc(Cl)c1 | nt | 12%[57 µM] | 4% | 6% | nt | 20%[59 µM]

Assay outcomes (PubChem)
